Measured values: PubChem BioAssay (NCATS)
Values joined by “and” are separate entries in the source; they are usually repeats but may differ in a detail not shown here. Equal values may be shown once. Results filed as inconclusive are left out. Active and inactive are the calls of the source. Calls come from the whole dose curve; as a rule, active = well fitted inhibition curve with a large enough effect; inconclusive = small, poorly fitted or top-dose-only effect; inactive = no such curve, though single readings can be large or run the other way.

Biological target: Retinaldehyde dehydrogenase 3 (Homo sapiens) (UniProt P47895)
Assay: qHTS for Inhibitors of the Aldehyde Dehydrogenase Family (ALDH1A3) Validation screen (AID 2061312); note: nearly all actives have a fitted effect of over 45% in size
Settings: ALDH1A3 enzyme inhibition qHTS validation, fluorescence; series mostly up to 84.7 µM; activity change, negative = inhibition: at the top concentration
% is set by controls: 0 for no effect and ±100 for the full control effect; potency is the fitted concentration of half-maximal effect.

SMILES	activity change, negative = inhibition	Potency
COc1ccccc1N1CCN(CCCNc2cc(=O)n(C)c(=O)n2C)CC1	-1.13% [at 42.4 µM] (inactive)	–
CNC(=O)Oc1ccc2c(c1)[C@]1(C)CCN(C)[C@@H]1N2C	-21.6% [at 42.4 µM] (inactive)	–
CC(C)NCC(O)COc1cccc2[nH]ccc12 (configuration not stated)	16.4% [at 42.4 µM] (inactive)	–
CCNc1nc2c(ncn2[C@H]2C[C@H](O)[C@@H](CO)O2)c(=O)[nH]1	5.18% [at 42.4 µM] (inactive)	–
CN1CCC[C@@H]1Cc1c[nH]c2ccc(CCS(=O)(=O)c3ccccc3)cc12	19.6% [at 42.4 µM] (inactive)	–
Nc1ncnc2c1c(-c1ccc(Oc3ccccc3)cc1)cn2C1CCCC1	36.1% [at 42.4 µM] (inactive)	–
O=C(O)/C(=C/c1c(C(=O)O)[nH]c2cc(Cl)cc(Cl)c12)c1ccccc1	-0.152% [at 42.4 µM] (inactive)	–
CCc1ccc(/C=C2/SC(=S)NC2=O)cc1	-26.5% [at 42.4 µM] (inactive)	–
O=C(Nc1ccc2[nH]ncc2c1)C1CCC1	18% [at 42.4 µM] (inactive)	–
O=C(O)c1ccccc1Nc1cccc(OCc2ccc3ccccc3n2)c1	8.74% [at 42.4 µM] (inactive)	–
Clc1ccc2c(c1)N=C(N1CCNCC1)c1ccccc1N2	1.78% [at 42.4 µM] (inactive)	–
CCCCN(CC)c1nc(C)nc2c1c(C)cn2-c1c(C)cc(C)cc1C	–	1.26 µM (active) and 12.6 µM (active)
O=C(O)CCc1nc(-c2ccccc2)c(-c2ccccc2)o1	–	inactive
CCN1CCC[C@H]1CNC(=O)c1cc(S(N)(=O)=O)ccc1OC	9.91% [at 42.4 µM] (inactive)	–
Cc1nn(-c2ccccc2)c(C)c1/C=N/N1CCN(Cc2ccccc2)CC1	6.68% [at 42.4 µM] (inactive)	–
CN(C)CCC(c1ccccc1)c1ccccn1 (configuration not stated)	–	inactive
CS(=O)(=O)c1ccc(-n2nc(C(F)(F)F)cc2-c2ccc(F)cc2)cc1	27.9% [at 42.4 µM] (inactive)	–
